Results as given in PubChem BioAssay AID1159580 (chemical genetic matrix, 2015).
The campaign covered roughly 5,500 compounds. About 2,000 (36%) were called active. Inconclusive results (about 18%) are left out. Rule as the data show it: active = normalized growth mostly below about 0.91 (no sharp cut-off); inconclusive = no clear call, values can overlap the other calls; inactive = mostly above about 0.92. Some of the results follow.

Assay: chemical genetic growth profiling, strain panel (AID 1159580);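 also: tested at 20 µM; growth read once vehicle control cultures reached saturation at 30 °C; 1 = growth at the plate median or of vehicle wells; lower values mean less growth of the strain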
Conditions: growth OD

Measured: normalized growth

CN1CCCN=C1COC(=O)C(O)(c1ccccc1)C1CCCCC1 (configuration not stated)
inactive: S. cerevisiae deletion strains, locus YJR075W, strain HOC1, active compounds read low 0.993 | S. cerevisiae deletion strains, locus YKL009W, strain mrt4, active compounds read low 0.999 | S. cerevisiae deletion strains, locus YKL068W, active compounds read low 0.989 | S. cerevisiae deletion strains, locus YKL085W, strain MDH1 (second series), active compounds read low 1 | S. cerevisiae deletion strains, locus YKL085W, strain MDH1, active compounds read low 1 | S. cerevisiae deletion strains, locus YKL160W, strain elf1, active compounds read low 0.998 | S. cerevisiae deletion strains, locus YKL190W, strain CNB1, active compounds read low 0.997 | S. cerevisiae deletion strains, locus YKR001C, strain vps1, active compounds read low 0.975 | S. cerevisiae deletion strains, locus YKR026C, strain gcn3, active compounds read low 0.997 | S. cerevisiae deletion strains, locus YKR091W, strain srl3, active compounds read low 1 | S. cerevisiae deletion strains, locus YLL001W, strain dnm1, active compounds read low 0.989 | S. cerevisiae deletion strains, locus YLL026W, active compounds read low 0.991 | S. cerevisiae deletion strains, locus YLL041C, strain sdh2, active compounds read low 0.998 | S. cerevisiae deletion strains, locus YLR027C, strain aat2, active compounds read low 0.993 | S. cerevisiae deletion strains, locus YLR039C, strain RIC1, active compounds read low 1.02 | S. cerevisiae deletion strains, locus YLR058C, strain SHM2, active compounds read low 1.01 | S. cerevisiae deletion strains, locus YLR102C, strain apc9, active compounds read low 0.993 | S. cerevisiae deletion strains, locus YLR113W, strain HOG1, active compounds read low 1.01 | S. cerevisiae deletion strains, locus YLR221C, strain rsa3, active compounds read low 0.992 | S. cerevisiae deletion strains, locus YLR258W, strain gsy2, active compounds read low 1 | S. cerevisiae deletion strains, locus YLR262C, strain YPT6 (second series), active compounds read low 0.988 | S. cerevisiae deletion strains, locus YLR262C, strain YPT6, active compounds read low 1.02 | S. cerevisiae deletion strains, locus YLR268W, strain sec22, active compounds read low 0.971 | S. cerevisiae deletion strains, locus YLR320W, strain mms22, active compounds read low 1.01 | S. cerevisiae deletion strains, locus YLR330W, strain CHS5, active compounds read low 1.01 | S. cerevisiae deletion strains, locus YLR342W, strain FKS1 (second series), active compounds read low 1.02 | S. cerevisiae deletion strains, locus YLR342W, strain FKS1, active compounds read low 1 | S. cerevisiae deletion strains, locus YLR357W, strain rsc2, active compounds read low 0.976 | S. cerevisiae deletion strains, locus YLR370C, strain arc18, active compounds read low 0.992 | S. cerevisiae deletion strains, locus YLR371W, strain rom2, active compounds read low 0.993 | S. cerevisiae deletion strains, locus YLR384C, strain iki3, active compounds read low 0.982 | S. cerevisiae deletion strains, locus YLR418C, strain cdc73, active compounds read low 0.973 | S. cerevisiae deletion strains, locus YML016C, strain PPZ1, active compounds read low 1.01 | S. cerevisiae deletion strains, locus YML032C, strain rad52, active compounds read low 0.979 | S. cerevisiae deletion strains, locus YML120C, strain ndi1, active compounds read low 1 | S. cerevisiae deletion strains, locus YML124C, strain tub3, active compounds read low 0.992 | S. cerevisiae deletion strains, locus YMR058W, strain fet3, active compounds read low 0.95 | S. cerevisiae deletion strains, locus YMR078C, strain ctf18, active compounds read low 0.992 | S. cerevisiae deletion strains, locus YMR125W, strain sto1, active compounds read low 0.992 | S. cerevisiae deletion strains, locus YMR129W, active compounds read low 0.995 | S. cerevisiae deletion strains, locus YMR205C, strain PFK2, active compounds read low 0.993 | S. cerevisiae deletion strains, locus YMR223W, strain ubp8, active compounds read low 1 | S. cerevisiae deletion strains, locus YMR231W, strain pep5, active compounds read low 0.99 | S. cerevisiae deletion strains, locus YMR263W, strain SAP30, active compounds read low 1.01 | S. cerevisiae deletion strains, locus YMR307W, strain GAS1, active compounds read low 1.03 | S. cerevisiae deletion strains, locus YNL067W, strain RPL9B, active compounds read low 0.992 | S. cerevisiae deletion strains, locus YNL071W, strain lat1, active compounds read low 0.994 | S. cerevisiae deletion strains, locus YNL128W, strain TEP1, active compounds read low 1.01 | S. cerevisiae deletion strains, locus YNL153C, strain GIM3, active compounds read low 1 | S. cerevisiae deletion strains, locus YNL183C, strain NPR1, active compounds read low 0.947 | S. cerevisiae deletion strains, locus YNL209W, strain ssb2, active compounds read low 0.99 | S. cerevisiae deletion strains, locus YNL233W, strain BNI4, active compounds read low 0.998 | S. cerevisiae deletion strains, locus YNL248C, strain rpa49, active compounds read low 0.993 | S. cerevisiae deletion strains, locus YNL250W, strain rad50, active compounds read low 0.988 | S. cerevisiae deletion strains, locus YNL271C, strain bni1, active compounds read low 0.987 | S. cerevisiae deletion strains, locus YNL298W, strain CLA4, active compounds read low 0.994 | S. cerevisiae deletion strains, locus YNL307C, strain MCK1, active compounds read low 0.981 | S. cerevisiae deletion strains, locus YNL322C, strain KRE1 (second series), active compounds read low 1 | S. cerevisiae deletion strains, locus YNL322C, strain KRE1, active compounds read low 1 | S. cerevisiae deletion strains, locus YNR049C, strain mso1, active compounds read low 0.994 | S. cerevisiae deletion strains, locus YNR052C, strain pop2, active compounds read low 0.999 | S. cerevisiae deletion strains, locus YOL006C, strain TOP1, active compounds read low 1.04 | S. cerevisiae deletion strains, locus YOL012C, strain htz1 0.733 | S. cerevisiae deletion strains, locus YOL147C, strain pex11, active compounds read low 0.99 | S. cerevisiae deletion strains, locus YOR001W, strain rrp6, active compounds read low 1.01 | S. cerevisiae deletion strains, locus YOR061W, strain CKA2, active compounds read low 1.01 | S. cerevisiae deletion strains, locus YOR069W, strain VPS5, active compounds read low 1.01 | S. cerevisiae deletion strains, locus YOR070C, strain gyp1, active compounds read low 1.01 | S. cerevisiae deletion strains, locus YOR080W, strain dia2, active compounds read low 0.996 | S. cerevisiae deletion strains, locus YOR083W, strain WHI5, active compounds read low 0.995 | S. cerevisiae deletion strains, locus YOR106W, strain vam3, active compounds read low 1.01 | S. cerevisiae deletion strains, locus YOR136W, strain idh2, active compounds read low 0.991 | S. cerevisiae deletion strains, locus YOR144C, strain elg1, active compounds read low 0.991 | S. cerevisiae deletion strains, locus YOR184W, strain ser1, active compounds read low 1 | S. cerevisiae deletion strains, locus YOR231W, strain MKK1, active compounds read low 1 | S. cerevisiae deletion strains, locus YOR265W, strain rbl2, active compounds read low 0.984 | S. cerevisiae deletion strains, locus YOR270C, strain vph1, active compounds read low 1.02 | S. cerevisiae deletion strains, locus YOR290C, strain snf2, active compounds read low 1.02 | S. cerevisiae deletion strains, locus YOR316C, strain cot1, active compounds read low 1 | S. cerevisiae deletion strains, locus YPL051W, strain arl3, active compounds read low 0.997 | S. cerevisiae deletion strains, locus YPL055C, strain LGE1, active compounds read low 0.998 | S. cerevisiae deletion strains, locus YPL078C, strain atp4, active compounds read low 0.998 | S. cerevisiae deletion strains, locus YPL106C, strain sse1, active compounds read low 0.989 | S. cerevisiae deletion strains, locus YPL240C, strain hsp82, active compounds read low 0.991 | S. cerevisiae deletion strains, locus YPL241C, strain CIN2, active compounds read low 1.01 | S. cerevisiae deletion strains, locus YPL256C, strain CLN2, active compounds read low 0.992 | S. cerevisiae deletion strains, locus YPR119W, strain clb2, active compounds read low 0.993 | S. cerevisiae deletion strains, locus YPR141C, strain kar3, active compounds read low 0.994 | S. cerevisiae deletion strains, locus YPR163C, strain tif3, active compounds read low 0.991 | S. cerevisiae deletion strains, locus YPR167C, strain met16, active compounds read low 0.987 | S. cerevisiae deletion strains, strain wtn01, active compounds read low 0.966 | S. cerevisiae strains, strain wild type, active compounds read low 1
